# Most compounds without a hit are left out; they make up all but 19% or so of the library.
# KB-V1 cytotox: qHTS assay for MDR1-selective chemotherapeutics: Primary screen using the drug-selected MDR subline cells KB-V1 | KB-V1 MDR cells viability, CellTiter-Glo, 72 h | Potency, µM (highest dose often 46.1 µM), hits mostly cytotoxic | 3.4% of 400,000 active | AID 1347076, 2019; further: nearly all actives have a fitted effect of over 60% in size
#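 Following 72 h at 37 degrees C with compound, KB-V1 cell viability was read by CellTiter-Glo luminescence, medium being phenol-red-free DMEM plus 10% FBS; concentration-response parameters came from normalized, curve-fitted qHTS data.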
# DT40 TDP1 no CPT: qHTS for Inhibitors of human tyrosyl-DNA phosphodiesterase 1 (TDP1): qHTS in cells in absence of CPT; DT40 Tdp1-/- hTDP1 cells, no CPT, ATP luminescence, 48 h; Potency, µM (titrated, usually from 46.2 µM), inactives show at the highest dose activity change, negative = growth inhibition, usual class: inhibitors; 15% of 420,000 active; further: nearly all actives have a fitted effect of over 55% in size
#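 Chicken DT40 Tdp1-/- cells stably complemented with human TDP1 were seeded at 400 cells/well with DMSO in place of 20 nM camptothecin. After compound pinning, cells grew at least 48 hr at 37 °C; viability read by CellTiter-Glo luminescence.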
# KB-3-1 cytotox: qHTS assay for MDR1-selective chemotherapeutics: Primary screen using the parental adenocarcinoma cell KB-3-1 | Potency, µM (top dose mostly 46.1 µM), actives largely listed as cytotoxic | 1.4% of 400,000 active | KB-3-1 viability, CellTiter-Glo ATP luminescence, 72 h | AID 1347075, 2019; further: nearly all actives have a fitted effect of over 60% in size
#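 Multi-concentration cytotoxicity screen in KB-3-1 cells grown in DMEM lacking phenol red with 10% FBS. After 72 h at 37 °C with compound, ATP-dependent luminescence was recorded.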
# HT1080 IDH1KD tx: qHTS for induction of synthetic lethality in tumor cells producing 2HG: qHTS for the HT-1080-IDH1KD cell line; HT-1080 IDH1 knockdown viability, ATP luminescence, 48 h; AID 686971, 2013; 2% of 360,000 active; Potency, µM (series often up to 46.1 µM), for inactives: at the highest dose activity, negative = toxicity, hits mostly cytotoxic;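 further: 0% = DMSO wells and -100% = cell-free medium wells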
#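 % activity derives from luminescence (CellTiter-Glo), normalised to DMSO and no-cell wells. HT-1080-IDH1KD cells, 750/well, had 48 h compound exposure at 37 °C.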
# DT40 TDP1 CPT: qHTS for Inhibitors of human tyrosyl-DNA phosphodiesterase 1 (TDP1): qHTS in cells in presence of CPT; chicken DT40 Tdp1-/-;hTDP1 cells + 20 nM CPT, ATP luminescence, 48 h; Potency, µM (highest dose often 46.2 µM), inactives show at the top dose activity change, negative = growth inhibition, usual class: inhibitors; 12% of 420,000 active; AID 686979, 2013; further: nearly all actives have a fitted effect of over 55% in size
#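 Cell growth measured by CellTiter-Glo luminescence after a minimum 48 h, 37 C compound exposure with 20 nM CPT in Tdp1-knockout DT40 cells stably expressing hTDP1, seeded 400/well; qHTS titration format.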
# HT1080NT lethal: qHTS for induction of synthetic lethality in tumor cells producing 2HG: qHTS for the HT-1080-NT fibrosarcoma cell line; 1.6% of 360,000 active; HT-1080-NT fibrosarcoma viability, CellTiter-Glo ATP luminescence, 48 h; AID 686970, 2013; Potency, µM (top dose mostly 46.1 µM), for the others: top-dose activity, negative = less viability, actives largely listed as cytotoxic;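 further: NT is the 2HG producing partner of a matched IDH1 knockdown line; 0% = DMSO-treated cells and -100% = media-only wells without cells; nearly all actives have a fitted effect of over 55% in size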
#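 Fibrosarcoma NT cells, 750 per well in 5% FBS RPMI, were exposed to compound for 48 hours. Viability: CellTiter-Glo luminescence.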
# Starred values were filed as active, the others as inactive; i = inactive; u = inconclusive; x = not tested or not shown; [ ] = dose if it differs, or a comment. The call rests on the fitted dose curve; in most records, active means well fitted curve in the direction sought with a large enough effect; inconclusive means small, poorly fitted or top-dose-only effect, or another doubt; inactive means no such curve, though single readings can be large; an effect the other way counts as inactive or inconclusive. Unless noted, on the % scale 0 is the no-effect control and ±100 the full control effect; potency means the concentration at half of the fitted maximal effect.
SMILES,KB-V1 cytotox,DT40 TDP1 no CPT,KB-3-1 cytotox,HT1080 IDH1KD tx,DT40 TDP1 CPT,HT1080NT lethal
Cc1onc(-c2c(F)cccc2Cl)c1C(=O)OCC(=O)c1c[nH]c2ccccc12,i,18µM*,i,u,u,u
COc1ccccc1N1CCN(C(=O)c2cccc(S(=O)(=O)N3c4ccccc4CC3C)c2)CC1 (configuration not stated),3.7µM*,u,i,u,23µM*,u
CCOC(=O)CCCCCC(=O)Nc1ccc2c(c1)CC(=O)N([C@H](C)CO)C[C@H](C)[C@H](CN(C)S(=O)(=O)c1ccc(OC)cc1)O2,i,-17%,i,4%,u,7%
CCc1ccc(-c2cc3c(N4CCN(c5ccccc5)CC4)nccn3n2)cc1,i,21µM*,i,x,u,x
CC(=O)Nc1nc2ccc(Br)cc2s1,i,u,i,u,13µM*,-26%
OCCC1CN(Cc2cccn2-c2ncccn2)CCN1C1CCCC1 (configuration not stated),i,-3%,i,25%,13%,-3%
COc1ccc(-c2nc(CSCC(=O)NCc3ccccc3Cl)c(C)o2)cc1OC,i,u,i,x,u,x
O=C(NCCc1ccccc1)Nc1ccc(Cl)cc1,i,-8%,i,6%,-7%,9%
COC(=O)c1nnn(CC(=O)Nc2ccc(Br)c(C)c2)c1N,i,-3%,i,x,-3%,x
Clc1ccc(-c2nnc(-c3ccccc3)c(N3CCSCC3)n2)cc1,i,u,i,0%,21µM*,-1%
O=C(CSc1ccccc1)NCC1(N2CCCCC2)CCCCC1,i,u,i,-1%,u,-4%
CC1Cc2ccccc2N1S(=O)(=O)c1cccc(C(=O)N2Cc3ccccc3CC2C(N)=O)c1 (configuration not stated),i,8.2µM*,i,-2%,16µM*,-5%
CCNC(=O)C1(C)CCCN(C(=O)c2sccc2C)C1 (configuration not stated),u,2%,i,22%,-6%,-1%
Cc1ccc(OCCCn2c(-c3ccc(Cl)cc3)nc3ccccc3c2=O)cc1C,u,-12%,i,x,-5%,x
CCn1c(/C=C/c2ccccc2F)nc2ccccc2c1=O,u,u,u,-18%,u,-14%
COC(=O)c1ccc(-c2ccc(/C=N/NC(=O)Cc3nnc(N)s3)o2)cc1,i,u,i,-1%,1%,-1%
O=C(CC1(O)C(=O)N(CCc2ccccc2)c2ccc(Br)cc21)c1ccc(F)cc1 (configuration not stated),i,16µM*,u,x,u,x
O=C(NCc1cccs1)C1CCCN1S(=O)(=O)c1ccccc1F (configuration not stated),12µM*,-6%,i,-2%,-29%,2%
Cc1nn(-c2cccc(Cl)c2)nc1C(=O)Nc1cccc(C(=O)NC2CC2)c1,u,10µM*,i,-7%,u,-1%
c1ccc(Nc2ncncc2-c2ccc3c(c2)OCO3)cc1,x,-13%,x,x,-17%,x
CC1(C(=O)Nc2ccc3c(c2)OCO3)CCN1Cc1csc2ccccc12 (configuration not stated),u,u,i,u,23µM*,-30%
Cc1ccc(CNc2ncnc3c2cnn3-c2ccccc2)cc1,i,-17%,i,u,-54%,-8%
COc1cc(C2NC(=O)NC(c3ccccc3)=C2C(C)=O)cc([N+](=O)[O-])c1O (configuration not stated),u,16%,i,6%,-4%,9%
O=C(c1ccc(Cl)c(S(=O)(=O)N2CCCC2)c1)N1CCCCC1,x,u,x,1%,-18%,6%
CCOC(=O)N1C(=O)[C@](CC)(c2ccccc2)N1C(=O)OCC,i,u,i,5%,8.2µM*,13%
SMILES,KB-V1 cytotox,DT40 TDP1 no CPT,KB-3-1 cytotox,HT1080 IDH1KD tx,DT40 TDP1 CPT,HT1080NT lethal
CCN(CC(=O)Nc1c(F)cccc1F)C(=O)CCc1ccc(OC)cc1,i,-4%,i,10%,1%,10%
Cc1cccc([C@@H]2[C@@H]3C(=O)N(Cc4ccccc4)C(=O)[C@@H]3[C@]3(Cc4ccccc4)C(=O)N(c4ccc(C(F)(F)F)cc4)C(=O)N23)c1,i,16µM*,i,3%,18µM*,3%
COc1cc(/C=C/C(=O)OCC(=O)NC(=O)NC23CC4CC(CC(C4)C2)C3)ccc1OCC#N,i,21µM*,i,-13%,u,-21%
CCOC(=O)c1c(S(=O)(=O)N2CCCC(C(=O)N3CCN(c4cc(C)ccc4C)CC3)C2)c(C)n(C)c1C (configuration not stated),u,9.2µM*,i,x,8.2µM*,x
Cc1ccnc(SCCn2c(N3CCC(C)CC3)nc3c2c(=O)n(C)c(=O)n3C)n1,i,23µM*,i,4%,u,-1%[9.24 µM]
CCCCCNC(=O)C(c1cccc2ccccc12)n1c(=O)c(-c2ccccc2)nc2ccccc21 (configuration not stated),i,15µM*,i,8%,13µM*,1%
O=C(O)CN1C(=O)C2(OCCCO2)c2ccccc21,i,5%,i,4%,2%,13%
Fc1ccccc1-c1nc(NCc2ccco2)c2ccccc2n1,i,-14%,i,-9%,24%,-10%
CC1CCCN(C(=O)c2ccc(Cl)c(S(=O)(=O)N3CCCCCC3)c2)C1 (configuration not stated),i,18µM*,i,u,u,-12%
Cc1cc(C)nc(N2CCCC(C(=O)Nc3ccc4c(c3)OCCO4)C2)n1 (configuration not stated),7.3µM*,-21%,i,u,-28%,u
COc1cc(Cl)c(C)cc1NC(=O)CCn1cnc2onc(-c3ccc(F)cc3)c2c1=O,i,u,i,x,18µM*,x
CSc1ccc(NC(=O)N2CCN(c3nc4ccccc4s3)CC2)cc1,2.6µM*,u,u,-5%,u,2%

# High-throughput results as filed in PubChem.
